In PubChem BioAssay AID1814 (Broad Institute, 2009):
Hit rate of the full screen: of about 300,000 compounds, about 22,000 (7.3%) were called active. About 2% were inconclusive and are not listed. Rule as the data show it: active = activity score below about -60%; inconclusive = mostly about -28% to -61%; inactive = positive scores. This excerpt belongs to a sample that is enriched for actives.

assay: Activators working through SNCA 5'UTR binding (MLPCN) (AID 1814); settings: alpha-synuclein 5'UTR reporter, activators screen; active compounds read low; tested at 7.5 µM

Activity score, active:
O=C(COc1ccc([N+](=O)[O-])cc1)Nc1ccc(N2CCCC2)cc1 -69.6%
Cc1c(C(=O)Nc2ccccc2)sc2nc3n(c(=O)c12)CCCCC3 -136%
Oc1ccccc1CNc1ncc(Br)cc1Br -62.4%
CN(C)c1ccnc2sc(C(=O)c3ccccc3)c(N)c12 -138%
C=CCn1c(SCC(N)=O)nnc1-c1cc2c(s1)CCC(CC)C2 (configuration not stated) -137%
Brc1ccc(-c2nnc(-c3ccccc3)o2)o1 -63.8%
Cc1cccc(NC(=O)Cc2ccc(Br)cc2)n1 -90.2%
Cc1ccc(Nc2nc(N)nc(CSc3nnc(C)s3)n2)cc1 -63.8%
CCn1c(CNc2ccc(OC)cc2)nnc1SCC(=O)c1ccc(OC)cc1 -63.6%
COc1ccc(-c2csc(Nc3ccc(O)cc3)n2)cc1 -170%
Nc1nnc(SCC(=O)Nc2ccc3nc(SCC(=O)Nc4ccccc4)sc3c2)s1 -107%
O=C(O)C1CCN(C(=O)OCc2ccccc2)CC1 -142%
COc1ccc(-c2csc(-c3cccs3)n2)cc1OC -154%
O=C(NC(=S)Nc1cccc(-c2ccc(CO)o2)c1)c1cccs1 -80.9%
COc1ccc(NCCc2ccccn2)cc1 -134%
COc1cc(CNc2ncn[nH]2)ccc1OCc1ccccc1C -65.6%
O=C(Nc1ccc(F)cc1)c1cc2c(s1)CCCC2 -165%
Cc1nc(C)c(-c2csc(NCCc3ccccc3)n2)s1 -84.7%
O=C(Nc1cccc(O)c1)c1ccc(C(=O)c2ccccc2)o1 -120%
Cc1ccc(C)c(NC(CC(=O)c2ccccc2)C(=O)OCC(=O)c2cccs2)c1 (configuration not stated) -96.3%
CC(C)c1ccc(C(=O)NCCCc2ccccc2)cc1 -150%
Cc1cccc(Nc2nc(-c3ccccc3)cs2)n1 -106%
CCc1cc2c(=O)c(-c3ccon3)c(N)oc2cc1OC -160%
COc1ccc(NC(=O)c2sccc2SCC#N)cc1 -77.3%
Cc1cccc(OCC(=O)Nc2ccccc2F)c1 -140%
c1ccc(Nc2nc(-c3ccncc3)cs2)nc1 -108%
C/C(=N\NC(=O)OC(C)(C)C)c1ccc[nH]1 -122%
Cn1nnnc1SCC(=O)Nc1nc2ccccc2s1 -151%
O=C1Oc2ccccc2C(=O)/C1=C/c1ccccc1O -96.6%
Cc1[nH]c(=O)c(C(=O)/C=C/c2ccccc2)c2c1CCCC2 -146%
O=C(c1cnn2ccccc12)N1CCc2ccccc21 -123%
Cc1ccc(-c2nn(-c3ccccc3)cc2/C=C2\SC(=S)N(CCCCCC(=O)O)C2=O)o1 -89.9%
COC(=O)c1ccc(-n2cnc3ccccc32)nc1 -117%
CCOc1ccc2nc(Nc3nc4ccc(NC(C)=O)cc4s3)sc2c1 -88.4%
Cc1cccc(NC(=O)NC(=S)NC(=O)c2ccccc2)c1 -62.7%
Nc1ccc(N=Nc2ccccc2Cl)c(N)n1 -165%
CCOc1ccc2cc(C#N)c(SCC(=O)OC)nc2c1 -145%
Cc1ccc(-c2nc3ccccc3[nH]2)cc1N -122%
C/C(=C\C(=O)c1cccnc1)Nc1ccc(C)c(C)c1 -88.7%
COc1ccccc1Nc1ncnc2c1oc1ccccc12 -147%
CSCCNC(=O)c1ccc2nc(Cc3ccccc3F)oc2c1 -130%
COc1ccc2[nH]c(C(=O)Nc3ccccc3Cl)cc2c1 -132%
O=C(Nc1cccc([N+](=O)[O-])c1)c1ccc2c(c1)OCO2 -99.5%
CCCOC1CCCN(C(=O)c2cc(COc3cncc(Cl)c3)on2)C1 (configuration not stated) -219%
COc1ccc2nc(Nc3nc(-c4ccncc4)cs3)sc2c1 -122%
CSc1cccc(NC(=S)N(C(C)C)C(C)c2ccccn2)c1 (configuration not stated) -66.1%
Nc1nc(-c2sc3nc4c(cc3c2N)CCCC4)nc(N2CCOCC2)n1 -113%
CC1CCN(c2ccc(-c3ccc(NC(=O)c4ccco4)cc3)nn2)CC1 -144%
CC(=O)Nc1ccc(Nc2c([N+](=O)[O-])cc(S(C)(=O)=O)cc2[N+](=O)[O-])cc1 -75.2%
O=C(Nc1ccc(Cl)c(Cl)c1)N1CC=C(c2ccccc2)CC1 -65.8%
C=CCSc1nnc(NC(=O)c2ccc(NC(C)=O)cc2)s1 -64.4%
CCOC(=O)c1cnc(Nc2nc3ccccc3o2)nc1CSC(=S)N1CCCCC1 -133%
COc1ccc2[nH]c3c(=O)n(Cc4ccco4)cnc3c2c1 -65.2%
N#CC(=C1CCCC1)c1nc(-c2ccc(Cl)cc2)cs1 -189%
COc1cccc2cc(C(N)=O)/c(=N\NC(=O)c3ccccc3)oc12 -61.9%
O=C(Cn1ncc(N2CCCC2)c(Br)c1=O)c1ccc(Cl)cc1 -92.2%
Cc1cc2nc(-c3ccc(NC(=O)c4cccnc4)cc3)oc2cc1C -164%
N/C(=N\OC(=O)CC1CCCCC1)c1ccccc1 -116%
COC(=O)CCNc1ccc2c(c1)OCCO2 -62.2%
Cc1nn(-c2ccccc2)c(C)c1NC(=O)CCl -101%
CCC(=C/c1sc2ccc3ccccc3c2[n+]1C)/C=C1\Sc2ccc3ccccc3c2N1C -122%
COc1ccc(OCC(=O)Nc2cc(C)c(Cl)cc2OC)c([N+](=O)[O-])c1 -102%
CCOC(=O)c1c(Cc2ccc(Cl)cc2)c[nH]c1C -90.9%
NC(=O)c1ccccc1N=Cc1ccc2ccccc2c1 -211%
Cc1c(NC(=O)c2coc(=O)c(Br)c2)c(=O)n(-c2ccccc2)n1C -75.7%
C/C(=C\C(=O)c1ccccc1)Nc1cccc(O)c1 -246%
Cc1cccc(N=C2NN=C(c3c[nH]c4ccccc34)CS2)c1 -102%
O=C(c1ccc2ccccc2n1)N1CCN(c2ccccc2Cl)CC1 -142%
CCCc1nnc(NC(=O)c2cccs2)s1 -80.1%
COc1ccccc1Nc1ncc(C(C)=O)c(C)n1 -80.4%
CNS(=O)(=O)c1ccc(NC(=O)Nc2ccc3c(c2)OCO3)cc1 -63.6%
CN1CCN(c2ccc(NC(=O)c3ccc4c(c3)OCCO4)cc2Cl)CC1 -66.8%
COc1ccc(OCc2cc(C(=O)N3CCCC3)no2)c2ccccc12 -148%
COc1cccc(/C(C)=N/Nc2ncc(Cl)cc2Cl)c1 -119%
O=C(Nc1ccccc1)c1ccc(NC(=O)c2cccs2)cc1 -107%
Cc1ccc(S(=O)(=O)/N=C(/Nc2ccccn2)c2ccc(Cl)cc2)cc1 -118%
Cn1c(CCN2CCCCCC2)nc2cc(NC(=O)Nc3ccccc3)ccc21 -91.9%
Cc1ccc(SCC(=O)c2cc(C)c(OC(=S)N(C)C)c(C)c2)cc1 -155%
COc1ccc(C2=NN(C(=O)c3ccccc3C(=O)O)C(c3ccccc3O)C2)cc1 (configuration not stated) -171%
Cc1nc(NC(=O)C2CCCCC2)sc1C -136%
Cc1cccc(NC(=O)COc2ccccc2C)n1 -109%
COc1ccc(C(=O)NCCSc2ccccc2C)cc1 -113%
O=C(Nc1cccc(-c2nc3ccccc3[nH]2)c1)c1ccc(C(=O)Nc2cccc(-c3nc4ccccc4[nH]3)c2)cc1 -70.2%
COc1ccc(NC(=O)Nc2ccc3nsnc3c2)cc1 -138%
O=C1Nc2ccccc2C12Nc1ccccc1S2 (configuration not stated) -83.2%
COc1ccc(-c2cc(C(=O)NC(Cc3c[nH]c4ccccc34)C(=O)O)c(C)o2)cc1OC (configuration not stated) -104%
CCOC(=O)c1nc(-c2ccc3c(c2)OCO3)[nH]c1C -109%
Cc1cc(C)c2nc(NC(=O)C3CCCO3)sc2c1 (configuration not stated) -107%
O=C(c1ccc(F)cc1)n1c(=S)nc2ccccn21 -171%
CCCC(=O)N1c2ccc(-c3csc(N)n3)cc2CC1C (configuration not stated) -192%
Cc1ccc(N=C2NC(=O)/C(=C/C=C/c3ccco3)S2)cc1C -81.5%
Cc1ccc(Oc2nc(-c3ccccn3)nc3ccccc23)cc1 -92.6%
c1csc(-c2nc(-c3ccncc3)no2)c1 -153%
COc1ccc(C(=O)/C=C/c2cccnc2)c(OC)c1 -81.3%
COC(=O)c1ccc(NCC(=O)c2ccccc2)cc1 -123%

Activity score, inactive:
O=c1c2c(nc3cc(-c4cccc(Cl)c4)[nH]n13)CCCC2 18.5%
O=[N+]([O-])/C=C/c1ccc2c(ccn2Cc2ccccc2)c1 84.5%
CC(C)(C)c1ccc(Oc2ccc(N)cc2)cc1 112%
C/C(=N\NC(=O)c1ccccc1F)c1ccccn1 83%
COc1ccc2c3c1O[C@H]1C[C@@H](O)C=C[C@@]31CCN(C)C2 62%
CCOc1ccc(OCc2cccc(C(=O)N(CC)CC)c2)cc1 50.8%
CCOc1ccccc1NC(=O)Cn1nnc(C(=O)NCc2cccs2)c1N 84.9%
COc1ccc(C2=NOC(C(=O)NCc3ccco3)C2)cc1OC (configuration not stated) 51.4%
Cc1cccn2c(=O)c3cc(C(=O)NCCN4CCOCC4)c(=N)n(Cc4cccnc4)c3nc12 97%
c1c2c(cc3sc(N4CCCCC4)nc13)OCCO2 107%
Nc1nonc1-n1nnc(C(=O)N/N=C/c2cc(Br)ccc2O)c1CSC1=NCCS1 94.1%
CCOC(=O)N1CCN(S(=O)(=O)c2ccc(C(=O)Nc3ccc(F)cc3F)cc2)CC1 69.5%
